Source: PubChem
Ecoli WT expand = growth inhibitors of wild-type E. coli, primary screen, strain BW25113, expanded library, OD600; OD600 absorbance; growth inhibition, % at 100 µM; 0.15% of 98,000 active;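 active = growth inhibition above about 50% at one test dose, limit read from the data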;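 also: growth measured after 20 h incubation at 37 °C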
Mac1 fbg enh = enhancers of CD11b/CD18 adhesion to fibrinogen, primary screen, K562 cells, luminescence | Integrin beta-2 (Homo sapiens) + Integrin alpha-M (Homo sapiens), P05107+P11215 | ATPlite luminescence | activation, % at 10 µM | 0.07% of 93,000 active | AID 1499, 2009;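 active = 10 µM primary screen giving 50% or more activity, confirmed by 40% or more on retest at that dose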
Mac1 fbg inh = inhibitors of CD11b/CD18 adhesion to fibrinogen, primary screen, K562 cells, luminescence; inhibition, % at 10 µM; Integrin beta-2 (Homo sapiens) + Integrin alpha-M (Homo sapiens), P05107+P11215; AID 1497, 2009; 0.54% of 93,000 active; ATPlite luminescence; Mn2+ added to activate the integrin;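 active = primary inhibition of 50% or more at 10 µM, then 40% or more on retest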
Cav3 T inh = Cav3.2 calcium influx blockers – cell-based, Fluo-4 calcium fluorescence, FDSS, MLSMR library, primary screen; Cav3.2-expressing cells; hits give low values; B-score at 10 µM; 4% of 100,000 active;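 active = single-dose well whose peak fluorescence ratio is a statistical outlier from its plate by either plate-standardised score or position-corrected B-score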
Numbers without * were called inactive; . = no result given. Shown is part of a subset that was picked to be rich in hits.

SMILES	Ecoli WT expand	Mac1 fbg enh	Mac1 fbg inh	Cav3 T inh
CC(C)(C)OC(=O)N1CCC[C@H]1c1nnc(SCc2ccc(Cl)cc2Cl)o1	9	9	13	-5.8*
COc1cccc(C(C)NC(=O)Nc2cccc(C(F)(F)F)c2)c1 (centres undefined)	6	-3	1	-8.3*
CCCCCCc1cc2cc(C(=O)NC)c(=N)oc2cc1O	10	0	8	-9.3*
Cc1ccc(-n2nc3c(c2NC(=O)c2c(-c4ccccc4Cl)noc2C)CSC3)cc1	-7	72*	1	-6*
CCCCCCCn1c(=N)n(CC(=O)c2ccco2)c2ccccc21	9	2	21	-2.6*
CC1(C)C2CC=C(/C=N/NC(=O)c3ccc(O)cc3)C1C2 (centres undefined)	.	-2	-9	.
Cc1ccc(C(=O)N/C(=C\c2cccs2)C(=O)NCc2ccncc2)cc1	6	.	.	0.27
O=[N+]([O-])c1ccc(O)c(NC(=S)Nc2ccccc2)c1	-4	-2	-6	-0.38
Cc1c(Cl)cnc(NC(=O)COC(=O)c2cc3c(s2)CCC(C)C3)c1Cl (centres undefined)	.	21	-15	.
COc1cc2c(cc1OC)C(C(=O)Nc1ccc3c(c1)OCCO3)C(c1cccnc1)N(C)C2=O (centres undefined)	-4	5	-5	.
C=CCSc1nnc2c(n1)OC(c1c(C)[nH]n(-c3ccccc3)c1=O)Nc1ccccc1-2 (centres undefined)	-7	.	.	-0.092
O=C(/C=C/c1ccccc1)NC1CCSC1=O (centres undefined)	.	-2	1	.
CCCCCCCCn1c(N2CCN(c3cccc(Cl)c3)CC2)nc2c1c(=O)[nH]c(=O)n2C	-10	-2	0	-2
O=C(CCCOc1ccc(Cl)cc1Cl)N/N=C/c1ccccc1O	.	-8	2	.
CC(=O)Oc1cc2cccc(OC(C)=O)c(=O)c2c(OC(C)=O)c1OC(C)=O	.	.	.	-0.011
CCSc1nnc(-c2cnn(-c3ccccc3)c2-n2cccc2)n1C	2	3	17	2.3
CN1c2ccccc2C(O)=C(C(=S)Nc2ccc(Cl)cc2)S1(=O)=O	-4	-6	52*	-7.4*
O=C(CSc1cccc[n+]1[O-])c1cc2ccccc2o1	97*	0	-1	-0.0058
C=CCn1c(CCCNC(=O)C(C)(C)C)nc2ccccc21	-4	3	-14	-0.1
O=C(CS(=O)(=O)Cc1ccccc1)Nc1ccc(S(=O)(=O)N2CCCCCC2)cc1	-5	-1	1	-7.1*
COc1cccc(NC(=S)N2CCN(C/C=C/c3ccccc3)CC2)c1	9	.	.	-4.9*
CN(C)c1oc(-c2ccco2)nc1C#N	6	-2	-18	-1.2
COc1ccc(S(=O)(=O)Nc2ccc(F)cc2)cc1N(C)S(=O)(=O)c1ccc(Cl)cc1	-2	.	.	-5*
CCOC(=O)/C(C#N)=C\N(C)C	5	.	.	.
CC(C)C(=O)NC(=S)Nc1ccc(S(=O)(=O)N(C)Cc2ccccc2)cc1	-5	-1	36	-5.7*
SMILES	Ecoli WT expand	Mac1 fbg enh	Mac1 fbg inh	Cav3 T inh
COC(=O)C1=C(C)N=C2SC(C)C(=O)N2C1c1cccc(F)c1 (centres undefined)	11	-2	4	-4.6*
CCCn1c(N2CCN(CC(=O)c3c(C)n(C)c4ccccc34)CC2)nc2c1c(=O)[nH]c(=O)n2C	-4	-3	-2	3.1*
O=C(CSc1nnc(-c2ccccn2)n1Cc1ccco1)c1ccc(Cl)cc1	-2	4	-10	-5*
CNC(=O)N(C1=NCCCCC1)c1ccc(Br)cc1	.	8	-6	.
COc1ccc(C2Nc3ccccc3C(=O)N2Cc2ccco2)cc1COc1ccccc1F (centres undefined)	-11	-5	0	-5.2*
COC(=O)c1ccc[n+](CCc2c[nH]c3ccccc23)c1	.	.	.	0.3
CCOC(=O)C(C)Sc1nnc(NC(=O)c2cccc([N+](=O)[O-])c2C)s1 (centres undefined)	.	-2	28	.
CCOC(=O)Cc1cnc(NC(=O)NC(C(=O)OCC)(c2ccccc2)C(F)(F)F)s1 (centres undefined)	1	6	-12	-4.7
CC(=O)NC1(c2nnnn2CCOC(=O)Nc2ccc(Cl)cc2)CCCCC1	4	0	0	0.31
COc1ccccc1OCc1ccc(C(=O)NCC2CCCO2)o1 (centres undefined)	-3	-1	-1	0.26
CCOC(=O)C1CCCN(C(=O)C2c3ccccc3Oc3ccccc32)C1 (centres undefined)	5	-1	-5	-5.8*
CCOc1cc2nc(-c3ccc(OC)c(OC)c3)nc(N3CCOCC3)c2cc1OC	-2	-3	14	-6*
CC(C)c1nnc(NC(=O)CCC(=O)NC2CCCc3ccccc32)s1 (centres undefined)	.	3	6	.
CC(=O)c1ccc(N2CCN(C(=O)C3(S(=O)(=O)c4ccc(Cl)cc4)CC3)CC2)cc1	-10	-1	-9	0.51
Cc1nn(Cc2ccccc2)c(C)c1NC(=O)c1cc(-c2cccs2)on1	3	0	-10	-4.8*
Cc1cc(C)n(Cc2ccc(Cl)cc2Cl)c(=O)c1S(=O)(=O)c1ccccc1	-16	-1	21	-4.3*
CN(C)C(=O)c1cn(-c2ccccc2)nc1-c1cccs1	-5	-5	-4	0.008
CCOC(=O)CSc1nnc(Cc2ccccc2)n1-c1ccc(C)cc1	.	.	.	-2.8
COc1ccc(NC(=S)NC(NC(=O)c2cccc(C)c2)C(Cl)(Cl)Cl)c([N+](=O)[O-])c1 (centres undefined)	.	.	.	-6.7*
CCCN(CCC)C(=O)CC(c1ccccc1)c1ccc(C)cc1O (centres undefined)	5	2	-19	-5.7*
Cc1ccccc1-n1nc2c(c1NC(=O)c1c(-c3ccccc3Cl)noc1C)CSC2	-8	3	0	-5.9*
N#C/C(=N\Nc1cccc2ccccc12)c1nnc2n1CCCCC2	.	27	5	.
CCc1ccc(NC(=O)CNC(=O)c2cn(-c3ccccc3OC)c(=O)c3ccccc23)cc1	-11	-1	21	-4.2*
Cc1nnc(NC(=O)CSc2ncnc3c2cnn3-c2ccccc2C)s1	-4	.	.	-1
Cc1ccc2ccc(C(Nc3ccccn3)c3ccccc3)c(O)c2n1 (centres undefined)	9	7	-3	-2.5
Cc1ccc(C)c(N2CCN(C(=O)Cc3cn(C)c4ccccc34)CC2)c1	-22	-2	-4	-5.4*
CC(C)Oc1ccccc1C1Nc2ccccc2C(=O)N1c1ccc2c(c1)OCCO2 (centres undefined)	-3	-6	3	-3
Cc1ccc(-c2nc(-c3ccccc3)no2)c(Cl)c1	-12	-10	104*	0.012
CCOc1ccc(N(CC(=O)Nc2cccc(F)c2)S(=O)(=O)c2c(C)noc2C)cc1	-3	-3	-13	-0.46
CCC(C)n1c(=O)c(C(=O)Nc2ccccc2S(N)(=O)=O)c(O)c2ccccc21 (centres undefined)	-5	-2	-1	-3.4*
